Among the data in PubChem BioAssay (NCI) are growth values, retold here.

What all share (experiment): NCI-60 one-dose screen, 48 h (100 = growth as untreated, 0 = no growth, -100 = all killed)
Common to all, as to conditions: 10 µM unless noted

In assay [1] the test system is SK-MEL-2 melanoma.
In assay [2] the test system is EKVX NSCLC.
Assay [3] concerns SN12C renal.
For assay [4], the system named is UO-31 renal.
Assay [5] has as its system TK-10 renal.
Assay [6] relates to ACHN renal.
Assay [7] relates to CAKI-1 renal.
Assay [8] concerns A498 renal.
Assay [9] deals with CCRF-CEM leukemia.
The subject of assay [10] is SR leukemia.
The subject of assay [11] is RPMI-8226 leukemia.
For assay [12], the system named is OVCAR-8 ovarian.
Assay [13] concerns OVCAR-5 ovarian.
For assay [14], the system named is OVCAR-4 ovarian.
In assay [15] the test system is SK-OV-3 ovarian.
Assay [16] has as its system IGROV1 ovarian.
The test system of assay [17] is OVCAR-3 ovarian.
Assay [18] relates to HS 578T breast.
Assay [19] has as its system NCI/ADR-RES ovarian.
The test system of assay [20] is MOLT-4 leukemia.

Compounds without any hit were thinned out: in the full panel of roughly 83,000, 20% have a hit.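 Values shown are percent growth following 48 h exposure of cells in 96-well plates to a single concentration of compound; below 10 was considered active.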 Unmarked numbers belong to inactive results. Activity calls are given as the source filed them.

As to `C=CCC(CCCC)(C(=O)OCC)C(=O)OCC`, the growth in assay [1] is 100%; in assay [2], 114%; in assay [3], 110%; in assay [4], 85.3%; in assay [5] it was 104%; in assay [6], 102%. Moreover, the growth in assay [7] was 96.7%; in [8], 111%; in assay [9], 93.2%; in assay [10] it was 95.9%; in assay [11], 94.8%; in assay [12], 102%. The growth in [13] was 106%; in assay [14], 116%; in assay [15], 117%; in assay [16], 119%; in assay [17], 118%; in assay [18], 127%. In addition, the growth in assay [19] is 108%.

For `Ic1ccccc1I`, the growth was 85.4% in assay [1]; 98.9% in assay [2]; 105% in assay [3]; 78.6% in [4]; 105% in [5]; 104% in assay [6]. Further, the growth in assay [7] was 105%; in assay [8] it was 106%; in assay [9] it was 42.6%; in assay [20], 101%; in assay [11], 104%; in assay [12], 96.8%. The growth was 98% in [13]; 101% in assay [14]; 106% in assay [15]; 99.8% in [16]; 110% in assay [17]; 97.1% in assay [18]. In addition, in assay [19], the growth was 101%.

Regarding `O=C(NCc1cccc(CNC(=O)Nc2nc3ccccc3[nH]2)c1)Nc1nc2ccccc2[nH]1`, the growth is -11.8% (active) in [1]; 11% in [2]; -52.2% (active) in assay [3]; 62.6% in assay [4]; -32.7% (active) in assay [5]; 70.2% in assay [6]. Moreover, the growth in assay [7] was 31.6%; in [8], -31% (active); in assay [9], 30.3%; in assay [10], 40.1%; in [11], -18.8% (active); in assay [12], -52.3% (active). The growth was -2.26% (active) in [13]; -75.7% (active) in [14]; -19% (active) in assay [15]; 13.7% in assay [16]; -42.3% (active) in assay [17]; -15.3% (active) in [18]. In addition, the growth in assay [19] is 83.3%.

As to `CC(C)CCN(CCC(C)C)CC(O)c1cc2c(c3ccccc13)CCCC2` (centres undefined), the growth in assay [1] is 76.4%; in assay [2], 73%; in assay [3], 68.6%; in assay [4], 48.7%; in [5] it was 102%; in assay [6], 52.4%. Besides, the growth in assay [7] is 77.2%; in [8], 52.5%; in [9], 65.6%; in [20], 55.6%; in [11], 49.3%; in [12], 81.6%. Further, the growth was 71.5% in assay [13]; 78.2% in assay [14]; 76.8% in assay [15]; 64.2% in [16]; 85% in [17]; 80.6% in assay [18]. In addition, the growth in assay [19] was 71.8%.

`CS(=O)(=O)c1ccc(NC(=O)c2ccccc2)nc1`: the growth in assay [1] is 109%; in [2] it was 109%; in [3], 99.1%; in assay [4], 99.9%; in assay [5] it was 93.5%; in [6] it was 111%. The growth in assay [7] was 106%; in [8] it was 92.3%; in [9], 74.7%; in assay [10] it was 76.8%; in assay [11] it was 100%; in assay [12], 107%. Moreover, the growth in assay [13] was 108%; in assay [14], 115%; in [15] it was 94.1%; in assay [16] it was 111%; in [17] it was 110%; in assay [18], 98.1%. The growth in assay [19] was 110%.

With `C#CCn1cnc2cnc(Nc3cccc(NC(=O)C=C)c3)nc21`, the growth in assay [1] was 61.1% [6.25 µM]; in [2], 89.2% [6.25 µM]; in assay [3], 90.5% [6.25 µM]; in [4], 37.5% [6.25 µM]; in assay [5] it was 79.9% [6.25 µM]; in assay [6], 75.3% [6.25 µM]. Further, the growth in assay [7] was 83.4% [6.25 µM]; in assay [8] it was 72% [6.25 µM]; in [9], 1.84% [6.25 µM] (active); in [10], 4.73% [6.25 µM] (active); in assay [11], -14% [6.25 µM] (active); in assay [12], 84.1% [6.25 µM]. For the same compound, the growth is 101% [6.25 µM] in assay [13]; 90.8% [6.25 µM] in assay [14]; 52.4% [6.25 µM] in [15]; 75.2% [6.25 µM] in assay [16]; 104% [6.25 µM] in [17]; 74.5% [6.25 µM] in [18]. For the same compound, in assay [19], the growth was 98.6% [6.25 µM].
